# In PubChem BioAssay:
# Several values for one entry are separate records, joined by “and”; a condition that tells them apart may be missing. Equal entries are not always repeated. Inconclusive results are not listed. A structure can be active in one record and inactive in another. Activity calls are given as the source filed them.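 Rule for the calls, unless noted: active = normalized viability below 100% at a tested concentration; inactive = the rest.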
# What was measured:
# [1] = tested on: Aerobactin synthetase IucA (Klebsiella pneumoniae); test: IucA aerobactin synthetase inhibitors, biochemical, Tocris library, absorbance (AID 1345561; call rule not given here;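 note: 100% = enzyme without compound and 0% = no enzyme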); conditions: purified IucA enzyme assay, absorbance (OD) read-out; stronger effect = lower value;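 tested at 8 µM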
# [2] = JHH-DIPG-1 glioma cell viability, MIPE5.0 library, CellTiter-Glo luminescence, qHTS (AID 1347067; cut-off not given, nearly all actives have AC50 up to about 26 µM;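 note: cells exposed to compound for 48 hours before readout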); conditions: JHH-DIPG-1 glioma viability, CellTiter-Glo ATP luminescence
# [3] = SU-DIPG-XXV glioma cell viability, MIPE5.0 library, qHTS (AID 1347068; cut-off not given, nearly all actives have IC50 up to about 30 µM)
# [4] = sensitizers of A549 cells to miR-34 induction, primary screen, imaging, A549 dox-inducible miR-34, nuclei and caspase counts (AID 1347080;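 active = compounds whose cell count with miR-34 switched on is under 0.7 times the count with it off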); conditions: A549 miR-34 inducible, Hoechst nuclei count, 48 h
# [5] = viability rescue of complex I mutant cybrids, primary screen, cell-based, galactose medium, ATP luminescence (AID 1645843;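 active = z-score of at least 1.8 in each of two replicates, scored against plate mean and spread of sample wells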;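 note: positive z means more ATP and so rescue of galactose-driven cybrid death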); conditions: complex I mutant cybrid cells, 72 h, stronger effect = higher value
# [6] = growth inhibition of DIPG glioma cells, dose response, cell-based, SU-DIPG-IV, MIPE4.0, CellTiter-Glo, qHTS (AID 1347063; cut-off not given, nearly all actives have AC50 up to about 30 µM;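 note: compound exposure lasted 48 hours before the viability readout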); conditions: SU-DIPG-IV viability, CellTiter-Glo ATP luminescence
# [7] = SU-DIPG-VI glioma cell viability, MIPE4.0 library, CellTiter-Glo luminescence, qHTS (AID 1347066; cut-off not given, nearly all actives have AC50 up to about 30 µM;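 note: cells exposed to compound for 48 hours before readout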); conditions: CellTiter-Glo ATP luminescence
# [8] = modifiers of HSF1 nuclear foci, imaging, Selleck Cancer Library (AID 1347162; in the data active = plate-normalised HSF1 focus index below about 0.46); conditions: human cells, at 10 µM; SSMD: measured here: HSF1 foci SSMD mean; cell count: measured here: cell number; plate-normalised HSF1 focus index: stronger effect = lower value
# [9] = hESC survival regulators, cell-based (AID 493140; call rule not given here;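 note: cells exposed to compounds for four days before counting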); conditions: human embryonic stem cell survival screen; stronger effect = higher value
# [10] = liver-stage malaria parasite growth inhibition, primary screen, cell-based, HepG2, luciferase luminescence, HepG2 viability (AID 624349; in the data active = parasite load remaining mostly below about 12%, no sharp cut-off; inactive = mostly above about 10%;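 note: 100% = mean of DMSO negative control wells on the same plate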); conditions: P. berghei liver stage in HepG2, luciferase luminescence, concentration not given here; parasite load remaining: stronger effect = lower value; viability: measured here: HepG2 viability without parasites
# [11] = tested on: Hepatitis C virus NS3 helicase; test: HCV NS3 helicase inhibitors, primary screen, biochemical, fluorescence polarization, LOPAC1280 library (AID 687035; in the data active = inhibition above about 37%); conditions: Purified HCV NS3 helicase, Cy5-dT15 ssDNA binding fluorescence polarization; stronger effect = higher value; concentration not given here
# [12] = Cy5 fluorescence quenching or enhancement artefacts, artefact control for HCV NS3 helicase inhibitor project, biochemical, LOPAC1280 (AID 687037; call rule not given here); conditions: Cy5-DNA-NS3h complex fluorescence interference counterscreen
# [13] = inhibitors of Cryptococcus chitosan production, flow cytometry, Cibacron Brilliant Red staining (AID 1347148; call rule not given here;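 note: compound exposure lasted three days at 37 degrees C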); conditions: Cryptococcus neoformans chitosan, stronger effect = lower value; at 10 µM unless noted
# [14] = phospholipid biosynthesis inhibitors in animal cells, primary screen, cell-based, LOPAC library, screen 4 (AID 1347384; call rule not given here); conditions: phospholipid biosynthesis inhibition screen, at 10 µM
# [15] = ovarian cancer cell viability with rucaparib, profiling panel, oncology-focused library, rucaparib conditional (AID 1508598); conditions: patient-derived ovarian cancer cells, CellTiter-Glo viability, 144 h, stronger effect = lower value
# [16] = stronger effect = lower value, cell number ratio, induced over uninduced
# [17] = measured here: relative caspase fold change +Dox/-Dox
# [18] = measured here: total cells with miR-34 induction, stronger effect = lower value
# [19] = measured here: total cells without miR-34 induction
structure (smiles),measurement,setting,value
CN(CCOc1ccc(-c2ccc3c(c2)OCO3)cc1C(C)(C)C)CC(=O)O,remaining activity,[1],102% (inactive)
same,AC50,[2],23.5 µM (active)
same,outcome,[3],inactive
same,fold change,[4]; [16],0.865 (inactive)
same,fold change,[4]; [17],1.03
same,cell count,[4]; [18],7520
same,cell count,[4]; [19],8690
same,z-score,[5],-0.035 (inactive)
CC(C)C[C@@H](C(=O)N[C@H](C(=O)OC1CCCC1)c1ccccc1)[C@H](O)C(=O)NO,remaining activity,[1],125% (inactive)
same,AC50,[6],16.6 µM (active)
same,AC50,[7],23.5 µM (active)
same,outcome,[2],inactive
same,fold change,[4]; [16],1 (inactive)
same,fold change,[4]; [17],1.24
same,cell count,[4]; [18],7280
same,cell count,[4]; [19],7280
same,SSMD,[8],3.49
same,cell count,[8],6800
same,plate-normalised HSF1 focus index,[8],1.19 (inactive)
same,z-score,[5],0.875 (inactive)
Cc1ccc(S(=O)(=O)/C=C/C#N)cc1,survival,[9],9.17 (inactive)
same,parasite load remaining,[10],28.8% (inactive)
same,viability,[10],155%
same,inhibition,[11],0% (inactive)
same,fluorescence ratio (interference),[12],1 (inactive)
same,remaining activity,[1],118% (inactive)
same,fold change,[4]; [16],1.22 (inactive) and 0.866 (inactive) and 0.568 (active)
same,fold change,[4]; [17],0.97 and 2.14 and 4.02
same,cell count,[4]; [18],1120 and 1020 and 904
same,cell count,[4]; [19],923 and 1180 and 1590
same,fold fluorescence,[13],8.49 [at 241.3 µM] (inactive)
same,SSMD,[8],-10.4
same,cell count,[8],6840
same,plate-normalised HSF1 focus index,[8],0.628 (inactive)
same,outcome,[14],inactive
same,viability,"[15]; at 0.000305 µM, OCI-C5x cells, with rucaparib 10 µM, 100% = cells with rucaparib alone",105% (inactive)
same,viability,"[15]; at 0.000305 µM, OCI-C5x cells, without rucaparib",97.6% (active)
same,viability,"[15]; at 0.000305 µM, OCI-P5x cells, with rucaparib 20 µM, 100% = cells with rucaparib alone",97.8% (active)
same,viability,"[15]; at 0.000305 µM, OCI-P5x cells, without rucaparib",102% (inactive)
same,viability,"[15]; at 0.00122 µM, OCI-C5x cells, with rucaparib 10 µM, 100% = cells with rucaparib alone",116% (inactive)
same,viability,"[15]; at 0.00122 µM, OCI-C5x cells, without rucaparib",111% (inactive)
same,viability,"[15]; at 0.00122 µM, OCI-P5x cells, with rucaparib 20 µM, 100% = cells with rucaparib alone",98.6% (active)
same,viability,"[15]; at 0.00122 µM, OCI-P5x cells, without rucaparib",106% (inactive)
same,viability,"[15]; at 0.00488 µM, OCI-C5x cells, with rucaparib 10 µM, 100% = cells with rucaparib alone",116% (inactive)
same,viability,"[15]; at 0.00488 µM, OCI-C5x cells, without rucaparib",123% (inactive)
same,viability,"[15]; at 0.00488 µM, OCI-P5x cells, with rucaparib 20 µM, 100% = cells with rucaparib alone",94.4% (active)
same,viability,"[15]; at 0.00488 µM, OCI-P5x cells, without rucaparib",105% (inactive)
same,viability,"[15]; at 0.0195 µM, OCI-C5x cells, with rucaparib 10 µM, 100% = cells with rucaparib alone",115% (inactive)
same,viability,"[15]; at 0.0195 µM, OCI-C5x cells, without rucaparib",117% (inactive)
same,viability,"[15]; at 0.0195 µM, OCI-P5x cells, with rucaparib 20 µM, 100% = cells with rucaparib alone",95.6% (active)
same,viability,"[15]; at 0.0195 µM, OCI-P5x cells, without rucaparib",106% (inactive)
same,viability,"[15]; at 0.0781 µM, OCI-C5x cells, with rucaparib 10 µM, 100% = cells with rucaparib alone",115% (inactive)
same,viability,"[15]; at 0.0781 µM, OCI-C5x cells, without rucaparib",109% (inactive)
same,viability,"[15]; at 0.0781 µM, OCI-P5x cells, with rucaparib 20 µM, 100% = cells with rucaparib alone",86.5% (active)
same,viability,"[15]; at 0.0781 µM, OCI-P5x cells, without rucaparib",102% (inactive)
same,viability,"[15]; at 0.313 µM, OCI-C5x cells, with rucaparib 10 µM, 100% = cells with rucaparib alone",115% (inactive)
same,viability,"[15]; at 0.313 µM, OCI-C5x cells, without rucaparib",116% (inactive)
same,viability,"[15]; at 0.313 µM, OCI-P5x cells, with rucaparib 20 µM, 100% = cells with rucaparib alone",90.2% (active)
same,viability,"[15]; at 0.313 µM, OCI-P5x cells, without rucaparib",94.8% (active)
same,viability,"[15]; at 1.25 µM, OCI-C5x cells, with rucaparib 10 µM, 100% = cells with rucaparib alone",122% (inactive)
same,viability,"[15]; at 1.25 µM, OCI-C5x cells, without rucaparib",112% (inactive)
same,viability,"[15]; at 1.25 µM, OCI-P5x cells, with rucaparib 20 µM, 100% = cells with rucaparib alone",83.8% (active)
same,viability,"[15]; at 1.25 µM, OCI-P5x cells, without rucaparib",81.1% (active)
same,viability,"[15]; at 5 µM, OCI-C5x cells, with rucaparib 10 µM, 100% = cells with rucaparib alone",3.86% (active)
same,viability,"[15]; at 5 µM, OCI-C5x cells, without rucaparib",4.91% (active)
same,viability,"[15]; at 5 µM, OCI-P5x cells, with rucaparib 20 µM, 100% = cells with rucaparib alone",26.6% (active)
same,viability,"[15]; at 5 µM, OCI-P5x cells, without rucaparib",2.37% (active)
same,z-score,[5],-1.38 (inactive) and -1.04 (inactive)
